Records with an inconclusive call do not appear. Calls of active or inactive are those of the source. Unless noted, the call rests on the fitted dose curve; in most records, active means well fitted curve in the direction sought with a large enough effect; inconclusive means small, poorly fitted or top-dose-only effect, or another doubt; inactive means no such curve, though single readings can be large; an effect the other way counts as inactive or inconclusive.
Assays:
[1] = Nrf2 qHTS screen for inhibitors: Validation (AID 493153; active means well fitted inhibition curve with a large enough effect in the main read-out, with a control signal flat, not every such curve was filed as active); conditions: Potency: luciferase luminescence; viability change: measured here: cytotoxicity max response
Outline: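 A549 cells carrying ARE-firefly luciferase reporter, 5000 cells/well in 5% FBS OPTI-MEM, treated with compound over a concentration series for 18-24 h at 37 C. Luciferase luminescence gave Nrf2 activity; CellTiter-Fluor fluorescence gave viability.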

[2] = qHTS for Inhibitors of Cell Surface uPA Generation: Validation Assay (AID 493164)
Outline: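 RAW 264.7 cells (4000/well) were plated overnight, then exposed for 18 h at 37 C, 5% CO2 to compounds in a 7-point 1:5 titration (2.45 nM–38.3 uM final). Intracellular ATP was read by ATP-Lite luminescence.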

[3] = biological target: Galactokinase (Homo sapiens) (UniProt P51570); assay: qHTS Validation Assay for Inhibitors of Human Galactokinase (GALK) (AID 493189)
Outline: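 5 nM GALK / 100 uM galactose / 35 uM ATP, 20 mM HEPES pH8.0, 5 mM MgCl2, 60 mM NaCl, 1 mM DTT, 0.01% BSA (final). RT 1 h; Kinase-Glo Plus luminescence.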

[4] = biological target: Phosphoglycerate kinase, glycosomal (Trypanosoma brucei brucei) (UniProt P07378); assay: qHTS Validation Assay to Find Inhibitors of Phosphoglycerate Kinase (AID 504547)
Outline: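 Substrate/PGK mix plus compound; reaction started with GAPDH (100nM final) to form 1,3-BPG; 60 min RT; Kinase-Glo Plus 10 min; luminescence. TEA 100mM pH 7.6, MgCl2 5mM, Tween-20 0.01%.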

[5] = biological target: phosphoglycerate mutase (Leishmania major) (UniProt Q4Q090); assay: qHTS Validation Assay to Find Inhibitors of Phosphoglycerate Mutase (AID 504548); conditions: Potency: inhibition qHTS; further: series mostly up to about 58 µM
Outline: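 Lm PGAM at 1.25 nM final with substrate in 100 mM TEA pH 7.6, 5 mM MgCl2, 0.01% Tween-20; 45 min at room temperature. Kinase-GloPlus added, 10 min, end-point luminescence read.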

[6] = biological target: Ubiquitin carboxyl-terminal hydrolase 1 (Homo sapiens) (UniProt O94782); assay: Inhibitors of USP1/UAF1: Pilot qHTS (AID 504865); further: nearly all actives have a fitted effect of over 35% in size; further: potency means the concentration at half of the fitted maximal effect
Outline: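 In 50mM HEPES pH 7.8 containing 0.5mM EDTA, 1mM TCEP, 0.1 mg/ml BSA and 0.01% Tween-20, 1nM USP1/UAF1 is exposed to compound for 15 min, then Ub-Rho (150nM final) is added and fluorescence is read over time.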

[7] = qHTS for Inhibitors of ATXN expression: Validation of Cytotoxic Assay (AID 588349)
Outline: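 HEK293 cells treated with titrated compound for 72 hr at 37 degrees C; viability read as intracellular ATP by CellTiter Glo luminescence.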

[8] = qHTS for Inhibitors of ATXN expression: Validation (AID 588378); further: series mostly up to about 57 µM; nearly all actives have a fitted effect of over 75% in size
Outline: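 Compounds were pinned onto attached HEK293 cells carrying an ATXN2-firefly luciferase construct and incubated 24 hrs at 37 degrees C. Each well then received a fluorescent viability reagent followed by luciferase substrate for end-point luminescence.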

[9] = biological target: Peptidyl-prolyl cis-trans isomerase NIMA-interacting 1 (Homo sapiens) (UniProt Q13526); assay: qHTS Validation Assay to Find Inhibitors of Pin1 (AID 504536; active means well fitted inhibition curve with a large enough effect in the polarisation, with a control signal flat, not every such curve was filed as active; the % refers to the polarisation)
Outline: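 Fluorescence polarization competition: compounds (titration) displace HiFluor-488-labeled Pin1-1b peptide from Pin1 (0.3 uM final) in pH 7.5 HEPES buffer with DTT, 10 min at room temperature; %Activity normalized to no-enzyme wells, curves fitted.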

[10] = Validation screen for small molecules that induce DNA re-replication in SW480 colon adenocarcinoma cells (AID 504364)
Outline: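 SW480 cells (250/well) exposed 48 h at 37 C, 5% CO2, then Hoechst-stained 40 min. Nuclear DNA content imaged by fluorescence scanning (405 nm excitation, 500-530 nm emission); re-replication scored as increased nuclei with elevated intensity.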

Sequence of Ubiquitin carboxyl-terminal hydrolase 1 (Homo sapiens) (O94782 whole entry, looked up): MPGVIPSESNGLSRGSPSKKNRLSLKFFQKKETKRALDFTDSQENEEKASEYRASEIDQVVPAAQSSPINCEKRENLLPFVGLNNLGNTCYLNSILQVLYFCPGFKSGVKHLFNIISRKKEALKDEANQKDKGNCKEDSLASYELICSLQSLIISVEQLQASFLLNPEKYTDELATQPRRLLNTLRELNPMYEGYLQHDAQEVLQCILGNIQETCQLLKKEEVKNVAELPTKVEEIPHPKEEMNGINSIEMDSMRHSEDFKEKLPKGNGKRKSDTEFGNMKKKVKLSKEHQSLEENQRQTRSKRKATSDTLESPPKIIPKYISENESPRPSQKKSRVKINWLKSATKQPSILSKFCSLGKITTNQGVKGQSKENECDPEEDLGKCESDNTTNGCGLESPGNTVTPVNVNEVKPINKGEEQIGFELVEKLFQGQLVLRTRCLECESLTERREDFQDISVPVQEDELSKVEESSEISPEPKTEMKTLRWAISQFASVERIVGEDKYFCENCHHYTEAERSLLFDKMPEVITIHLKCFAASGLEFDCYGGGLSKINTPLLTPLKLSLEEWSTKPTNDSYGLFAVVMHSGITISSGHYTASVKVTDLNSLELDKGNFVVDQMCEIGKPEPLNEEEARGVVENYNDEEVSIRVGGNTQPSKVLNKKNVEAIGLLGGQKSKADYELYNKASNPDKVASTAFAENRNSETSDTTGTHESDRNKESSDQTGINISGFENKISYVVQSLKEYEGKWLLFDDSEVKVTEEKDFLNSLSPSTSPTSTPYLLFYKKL
Sequence of Galactokinase (Homo sapiens) (P51570 whole entry, looked up): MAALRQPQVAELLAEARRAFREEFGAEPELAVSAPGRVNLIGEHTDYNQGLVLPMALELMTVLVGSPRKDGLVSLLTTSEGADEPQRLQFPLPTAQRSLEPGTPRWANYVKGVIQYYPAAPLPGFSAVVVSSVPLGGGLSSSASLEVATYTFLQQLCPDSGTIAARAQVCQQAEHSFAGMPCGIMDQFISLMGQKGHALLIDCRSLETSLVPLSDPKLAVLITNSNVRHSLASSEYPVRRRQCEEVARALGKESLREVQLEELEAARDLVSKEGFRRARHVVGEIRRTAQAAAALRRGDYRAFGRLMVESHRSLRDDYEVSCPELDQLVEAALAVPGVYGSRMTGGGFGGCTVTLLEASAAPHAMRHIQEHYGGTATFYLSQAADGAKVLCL
Sequence of Phosphoglycerate kinase, glycosomal (Trypanosoma brucei brucei) (P07378 whole entry, looked up): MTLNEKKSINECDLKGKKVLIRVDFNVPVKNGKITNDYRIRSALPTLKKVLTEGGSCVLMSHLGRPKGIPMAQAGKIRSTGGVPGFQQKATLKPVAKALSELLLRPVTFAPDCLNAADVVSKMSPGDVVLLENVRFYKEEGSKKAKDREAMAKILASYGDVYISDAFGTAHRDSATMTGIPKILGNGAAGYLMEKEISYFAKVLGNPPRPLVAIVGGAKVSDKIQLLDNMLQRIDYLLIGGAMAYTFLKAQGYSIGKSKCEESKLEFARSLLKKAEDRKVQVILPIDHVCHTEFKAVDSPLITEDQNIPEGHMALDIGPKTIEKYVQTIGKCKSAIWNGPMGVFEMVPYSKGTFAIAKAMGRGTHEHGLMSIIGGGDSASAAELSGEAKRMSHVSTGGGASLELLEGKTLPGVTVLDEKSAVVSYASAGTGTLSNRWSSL
Sequence of Peptidyl-prolyl cis-trans isomerase NIMA-interacting 1 (Homo sapiens) (Q13526 whole entry, looked up): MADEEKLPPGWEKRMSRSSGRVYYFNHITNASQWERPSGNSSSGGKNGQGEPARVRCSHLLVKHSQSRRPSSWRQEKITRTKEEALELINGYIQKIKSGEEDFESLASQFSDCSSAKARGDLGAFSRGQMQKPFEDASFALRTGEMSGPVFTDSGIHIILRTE
Sequence of phosphoglycerate mutase (Leishmania major) (Q4Q090 1-553): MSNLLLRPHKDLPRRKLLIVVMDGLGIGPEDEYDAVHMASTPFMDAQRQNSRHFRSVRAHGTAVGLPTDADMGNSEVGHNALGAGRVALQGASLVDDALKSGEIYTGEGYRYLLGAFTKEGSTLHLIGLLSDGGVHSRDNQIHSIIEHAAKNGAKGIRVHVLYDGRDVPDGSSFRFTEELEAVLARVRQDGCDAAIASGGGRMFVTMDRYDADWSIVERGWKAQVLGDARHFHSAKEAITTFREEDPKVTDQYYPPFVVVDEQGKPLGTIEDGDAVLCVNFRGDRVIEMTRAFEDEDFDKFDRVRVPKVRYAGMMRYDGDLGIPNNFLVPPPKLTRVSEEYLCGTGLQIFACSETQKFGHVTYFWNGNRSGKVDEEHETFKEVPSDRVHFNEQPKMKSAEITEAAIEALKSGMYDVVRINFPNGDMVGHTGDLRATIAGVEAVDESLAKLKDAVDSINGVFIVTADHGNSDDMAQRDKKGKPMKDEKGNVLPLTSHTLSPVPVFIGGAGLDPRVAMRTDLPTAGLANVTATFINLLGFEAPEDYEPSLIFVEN

CC1=C(C(=O)O)N2C(=O)[C@@H](NC(=O)C(N)C3=CCC=CC3)[C@H]2SC1 (some centres undefined)
inactive: Potency [1] | outcome [2] | Potency [3] | Potency [4] | Potency [5] | Potency [6] | Potency [7] | Potency [8]
3.51%: viability change [1]

C[C@H](O)C(=O)C1=Nc2c(nc(N)[nH]c2=O)NC1
8.34%: viability change [1]
inactive: Potency [1] | outcome [2] | Potency [3] | Potency [9] | Potency [4] | Potency [5] | Potency [8]
active: Potency [6] 56.2 µM

N=C(N)c1ccc(OCCCCCOc2ccc(C(=N)N)cc2)cc1 (tested in a mixture with another compound)
-17%: viability change [1]
inactive: Potency [1] | outcome [2] | Potency [3] | Potency [9] | Potency [4] | Potency [5] | Potency [6] | Potency [7] | Potency [8]

Cc1ccccc1/C=C/C1=NCCN1
-20.2%: viability change [1]
inactive: Potency [1] | outcome [2] | Potency [3] | Potency [9] | Potency [4] | Potency [5] | Potency [6]

COc1cc(CNC(=O)CCCCCCC(C)C)ccc1O
-9.77%: viability change [1]
inactive: Potency [1] | outcome [2] | Potency [3] | Potency [4] | Potency [5] | Potency [7] | Potency [8]

CCCn1c(=O)c2[nH]c(C3CCCC3)nc2n(CCC)c1=O
inactive: Potency [1] | outcome [2] | Potency [3] | Potency [9] | Potency [4] | Potency [5] | Potency [6] | Potency [7] | Potency [8]
-6.17%: viability change [1]

N[C@@H](CS(=O)O)C(=O)O
inactive: Potency [1] | outcome [2] | Potency [3] | Potency [10] | Potency [5] | Potency [6] | Potency [7] | Potency [8]
-0.201%: viability change [1]

N=C(N)c1ccc(N)cc1
inactive: Potency [1] | outcome [2] | Potency [10] | Potency [9] | Potency [4] | Potency [5] | Potency [6] | Potency [7] | Potency [8]
3.63%: viability change [1]

CC(C)(C)NCC(O)COc1cccc2[nH]c(=O)[nH]c12 (centres undefined)
-1.12%: viability change [1]
inactive: Potency [1] | outcome [2] | Potency [10] | Potency [9] | Potency [4] | Potency [5] | Potency [6] | Potency [7] | Potency [8]

NCC(O)C1CCCCCCC1 (centres undefined)
inactive: Potency [1] | outcome [2] | Potency [9] | Potency [4] | Potency [5] | Potency [6]
3.56%: viability change [1]

CO/N=C(\C(=O)N[C@@H]1C(=O)N2C(C(=O)O)=C(CSc3nc(=O)c(O)nn3C)CSC12)c1csc(N)n1 (some centres undefined)
3.25%: viability change [1]
inactive: Potency [1] | outcome [2] | Potency [10] | Potency [4] | Potency [5] | Potency [6] | Potency [7] | Potency [8]

CCCCS(=N)(=O)CC[C@H](N)C(=O)O (some centres undefined)
inactive: Potency [1] | outcome [2] | Potency [10] | Potency [9] | Potency [4] | Potency [5] | Potency [6] | Potency [7] | Potency [8]
0.751%: viability change [1]

Nc1ncnc2c1ncn2C1CCCC1
4.78%: viability change [1]
inactive: Potency [1] | outcome [2] | Potency [10] | Potency [9] | Potency [4] | Potency [5] | Potency [6] | Potency [7] | Potency [8]

CC(=O)SC1CC2=CC(=O)CC[C@]2(C)C2CC[C@@]3(C)C(CC[C@@]34CCC(=O)O4)C12 (some centres undefined)
inactive: Potency [1] | outcome [2] | Potency [9] | Potency [4] | Potency [5] | Potency [6] | Potency [7]
-9.73%: viability change [1]

C=CCN1CCc2c(cc(O)c(O)c2Br)[C@@H](c2ccccc2)C1
inactive: Potency [1] | outcome [2] | Potency [9] | Potency [4] | Potency [5] | Potency [7]
-6.77%: viability change [1]

c1ccc(C(NCc2cccnc2)(c2ccccc2)c2ccccc2)cc1
inactive: Potency [1] | outcome [2] | Potency [9] | Potency [4] | Potency [5]
7.92%: viability change [1]

C[C@](Cc1ccc(O)c(O)c1)(NN)C(=O)O
inactive: Potency [1] | outcome [2] | Potency [9] | Potency [4] | Potency [5] | Potency [6] | Potency [7] | Potency [8]
-1.27%: viability change [1]

CC(=O)/C(C)=N/O
inactive: Potency [1] | outcome [2] | Potency [10] | Potency [4] | Potency [5] | Potency [6] | Potency [8]
20.6%: viability change [1]

CN1Cc2sccc2C(c2ccc(O)c(O)c2)C1 (centres undefined)
inactive: Potency [1] | outcome [2] | Potency [9] | Potency [4] | Potency [5] | Potency [6] | Potency [8]
12.4%: viability change [1]

Cc1nc2n(c(=O)c1CCN1CCC(c3noc4cc(F)ccc34)CC1)CCCC2O (centres undefined)
3.12%: viability change [1]
inactive: Potency [1] | outcome [2] | Potency [9] | Potency [4] | Potency [5] | Potency [6] | Potency [8]

O=[N+]([O-])c1cccc2c(Br)[nH]nc12
2.48%: viability change [1]
inactive: Potency [1] | outcome [2] | Potency [10] | Potency [9] | Potency [4] | Potency [5] | Potency [6] | Potency [8]

c1ccc2c(c1)CCC[C@H]2Nc1nc2ccccc2[nH]1
inactive: Potency [1] | outcome [2] | Potency [9] | Potency [4] | Potency [5] | Potency [6] | Potency [7] | Potency [8]
-8.96%: viability change [1]

CCCCCCC(=O)OC1CC(C)(C)NC(C)(C)C1
2.37%: viability change [1]
inactive: Potency [1] | outcome [2] | Potency [9] | Potency [4] | Potency [5] | Potency [6] | Potency [7] | Potency [8]

CSC(=N)N
inactive: Potency [1] | outcome [2] | Potency [10] | Potency [9] | Potency [4] | Potency [5] | Potency [6] | Potency [7] | Potency [8]
-21.7%: viability change [1]

CC(N)(C(=O)O)c1ccc(C(=O)O)cc1 (centres undefined)
1.94%: viability change [1]
inactive: Potency [1] | outcome [2] | Potency [10] | Potency [4] | Potency [5] | Potency [6] | Potency [7] | Potency [8]

— PubChem BioAssay (NCATS)
